The record followed here is PubChem BioAssay AID588590 (National Center for Advancing Translational Sciences (NCATS), 2011).

In all, about 390,000 compounds went through this assay and about 4,000 (1%) were called active. Roughly 7% stayed inconclusive and do not appear here. For the sample, actives were picked, then their nearest neighbours and some compounds at random. Unmarked numbers belong to inactive results. The call rests on the fitted dose curve; in most records, active means well fitted inhibition curve with a large enough effect; inconclusive means small, poorly fitted or top-dose-only effect, or another doubt; inactive means no such curve, though single readings can be large or run the other way.
Potency means the concentration at half of the fitted maximal effect.

The assay deals with DNA polymerase iota (Homo sapiens) (UniProt Q9UNA4). The experiment in a line: qHTS for Inhibitors of Polymerase Iota. To be noted: Pol iota fluorescent replication assay, 10 min; series mostly up to 115 µM; activity, negative = inhibition: at the top concentration. An excerpt: DNA polymerases, such as Pol iota, are specifically involved in DNA repair. Pol iota specifically plays an important role in translesion synthesis, where the normal high-fidelity DNA polymerases cannot proceed and DNA synthesis stalls. […] Thus, while pol eta's (and most likely iota's) normal function is to protect humans against the deleterious consequences of DNA damage, under certain conditions they can have deleterious effects on human health. As a consequence, we propose to utilize a high throughput replication assay to identify small molecule inhibitors of pol iota.
Chain of DNA polymerase iota (Homo sapiens) (Q9UNA4 whole entry, looked up): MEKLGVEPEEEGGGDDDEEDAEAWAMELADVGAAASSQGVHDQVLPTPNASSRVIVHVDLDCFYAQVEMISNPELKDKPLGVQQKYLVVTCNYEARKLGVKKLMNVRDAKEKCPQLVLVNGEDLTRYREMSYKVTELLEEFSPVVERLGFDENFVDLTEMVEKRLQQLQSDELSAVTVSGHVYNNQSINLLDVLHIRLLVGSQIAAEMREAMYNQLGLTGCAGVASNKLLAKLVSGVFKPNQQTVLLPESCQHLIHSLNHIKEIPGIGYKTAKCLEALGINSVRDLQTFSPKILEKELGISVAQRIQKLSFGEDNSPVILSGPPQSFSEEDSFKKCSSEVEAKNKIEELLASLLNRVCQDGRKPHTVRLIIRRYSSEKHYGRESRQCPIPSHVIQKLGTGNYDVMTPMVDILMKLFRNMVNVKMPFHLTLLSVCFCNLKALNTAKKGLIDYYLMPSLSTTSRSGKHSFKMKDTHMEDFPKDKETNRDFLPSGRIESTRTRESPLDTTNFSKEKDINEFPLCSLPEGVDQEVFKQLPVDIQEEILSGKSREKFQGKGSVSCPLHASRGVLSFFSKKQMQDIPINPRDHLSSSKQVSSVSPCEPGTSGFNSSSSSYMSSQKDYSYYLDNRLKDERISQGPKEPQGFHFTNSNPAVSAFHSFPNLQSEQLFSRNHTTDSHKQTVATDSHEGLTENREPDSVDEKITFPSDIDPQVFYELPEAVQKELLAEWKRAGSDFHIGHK
In a collaboration between the National Institute of Child Health & Human Development (NICHD) and NIH Chemical Genomics Center, a high-throughput, fluorescent screen was developed to screen the NIH Molecular Libraries Small Molecule Repository (MLSMR). This screen is used to identify inhibitors of pol iota.
NIH Chemical Genomics Center [NCGC]
NIH Molecular Libraries Probe Centers Network [MLPCN]
Assay Submitter (PI): Roger Woodgate, NICHD)
Three microliters of reagents (buffer in column 3 and 4 as negative control and 10 nM Pol iota in columns 1, 2, and 5-48) will be dispensed into 1,536-well black solid-bottomed plate. Compounds (23 nL) will be transferred via Kalypsys pin tool equipped with 1536-pin array. The plates will then be incubated for 15 min at room temperature, and 1 µL substrate (50 nM final concentration) will be added to start the reaction and kinetically read twice at 0 min and 10 min on the Viewlux reader.
On the technique in general: Quantitative high-throughput screening tests each substance at several concentrations.
Consider `O=C(Nc1c(-c2ccc(F)cc2)nc2ccccn12)c1cccc(F)c1`, for which the “activity, negative = inhibition” value was -14.9%.
On to `CCCCc1nn2c(=O)cc(COC(=O)c3ccccc3NC(=O)C(C)(C)C)nc2s1`, for which the “activity, negative = inhibition” value was 2.84%.
On the same count and under the same terms, the same measure for `CCc1ccc(NC(=O)CN2C(=O)CSC2=O)cc1`: -2.66%.
`CC(C)CCNC(=O)c1ccc2c(Cl)c3c(nc2c1)CCC3`: the “activity, negative = inhibition” value is 107%.
As to `COc1ccccc1CNc1nc2ccc(Cl)cc2n2cnnc12`, the “activity, negative = inhibition” value is 2.76%.
Take `COc1ccc(N2C(=O)CC(Nc3ccc(F)cc3)C2=O)c([N+](=O)[O-])c1` (stereo not given): the “activity, negative = inhibition” value is 135%.
`CC(C)c1ccc(NC(=S)NNc2ccc(Cl)c(C(=O)O)c2)cc1`: the Potency was 11.2 µM (active).
As for `O=C(COc1ccccc1F)OCc1cc(=O)n2nc(C3CCCCC3)sc2n1`, the “activity, negative = inhibition” value is 10.5%.
As for `COc1ccc(CCNC(=O)CCCn2c(=O)c3ccccc3n(Cc3ccc(F)cc3Cl)c2=O)cc1OC`, the “activity, negative = inhibition” value is 4.28%.
In the case of `COc1ccc2[nH]c3c(C)c4cc[n+](C)cc4c(C)c3c2c1`, the Potency was 12.6 µM (active).
As to `O=C(NC1CC(=O)N(c2ccc(Cl)cc2)C1)C1CCCC1` (stereo not given), the “activity, negative = inhibition” value was 5.35%.
In the case of `CC1(C)CCc2cc(S(=O)(=O)N3CCN(c4nc(-c5cccs5)nc5ccccc45)CC3)ccc2O1`, the “activity, negative = inhibition” value is 24.7%.
With `Cc1cccn2c(=O)c3cc(C(=O)NC(C)c4ccccc4)c(=N)n(CCCO)c3nc12` (stereo not given), the “activity, negative = inhibition” value was 5.28%.
In the case of `Cc1ccc2nc(/C(C#N)=C/c3ccc(-c4ccc(C(=O)OC(C)C)cc4)o3)[nH]c2c1`, the “activity, negative = inhibition” value is 18.9%.
`COc1cccc(Cn2c(SCc3ccc(C(=O)N4CCCCC4)cc3)nc3ccncc32)c1`: the “activity, negative = inhibition” value was 3.02%.
`CCOc1ccc(CNC(=O)C2CCCN(S(=O)(=O)N(CC)c3ccc(OCC)cc3)C2)cc1` (stereo not given): the “activity, negative = inhibition” value was -9.13%.
Same read-out and setting: the same measure for `CCOc1ccc(S(=O)(=O)Nc2ccc3oc4c(c3c2)CC(C)CC4)cc1` (stereo not given): 8.03%.
For the compound `COc1ccccc1/C=C/C(=O)OCC(=O)NC1CCCCCC1`, the “activity, negative = inhibition” value was 36.9%.
In the case of `C=CCOc1c(Br)cc(/C=N\n2nnnc2N)cc1OC`, the “activity, negative = inhibition” value was 8.73%.
Regarding `COc1ccc(C)cc1NC(=O)CCc1c(C)nn(-c2ccc(N3CCOCC3)nn2)c1C`, the “activity, negative = inhibition” value was 2.12%.
Still for that read-out and setting: the same measure for `Cc1c(CCO)sc[n+]1CC(=O)c1ccc2ccccc2c1`: 5.31%.
Consider `CCOc1ccc(-c2cc3nc(C4CCN(C(=O)OC(C)(C)C)CC4)c(C(=O)Nc4cccc(CC)c4)cn3n2)cc1`, for which the “activity, negative = inhibition” value is 31%.
Turning to `Cc1ccccc1NC(=O)CN1C(=O)C(C)(C)c2ccccc21`, the “activity, negative = inhibition” value is 18.5%.
With `O=[N+]([O-])c1ccc(/C=C/c2ccc3cccnc3c2)cc1`, the “activity, negative = inhibition” value was 15.2%.
As for `Cc1ccccc1NC(=O)CN1C(=O)N/C(=C\c2cccn2-c2cccc(C(=O)O)c2)C1=O`, the Potency was 5.62 µM (active).
Turning to `Cc1ccc(C(=O)N2CCc3cc(CNC(=O)c4ccc(Br)cc4)ccc32)cc1`, the “activity, negative = inhibition” value was 14%.
For `CC(C)C1N=C2c3ccccc3N=C(SCC(=O)c3ccc(O)c(O)c3)N2C1=O` (stereo not given), the Potency is 1.41 µM (active).
Regarding `CC(C)N(C(=O)CSc1nnc(NC2CC2)s1)c1ccccc1`, the “activity, negative = inhibition” value is 50.4%.
As for `Cc1ccc2nc(COc3ccccc3NC(=O)Nc3ccc(F)c(Cl)c3)cc(=O)n2c1`, the “activity, negative = inhibition” value was 35.4%.
For `C=CC1=C(C(=O)O)N2C(=O)[C@@H](NC(=O)/C(=N\OCC(=O)O)c3csc(N)n3)[C@H]2SC1`, the Potency was 50.1 µM (active).
Take `O=C(CSc1nc(Nc2ccc(F)c(F)c2)c2ccccc2n1)c1ccc(Cl)cc1`: the “activity, negative = inhibition” value is 14.1%.
For `O=C(Nc1ccccc1)N(Cc1cccnc1)Cc1ccco1`, the “activity, negative = inhibition” value was -13.8%.
On to `CC1CCN(C(=O)CCc2nnc3ccc(NCc4ccco4)nn23)CC1`, for which the “activity, negative = inhibition” value was 19.1%.
On the same count and under the same terms, the result for `CC1(C)CC(=O)C/C(=N\NC(=O)c2cccs2)C1` reads 1.79%; that for `O=C(Nc1ccccc1)c1ccccc1OCc1ccccc1`, -18.9%.
On to `S=c1[nH]nc(-c2cc(-c3ccccc3)n[nH]2)n1/N=C/c1c2ccccc2cc2ccccc12`, for which the Potency was 20 µM (active).
Turning to `Oc1ccc(-c2nc3ccc(Cl)cn3c2Nc2ccc3c(c2)OCO3)cc1`, the “activity, negative = inhibition” value was -2.69%.
Take `CCC(=O)Nc1ccc(C(=O)NNC(=O)c2ccc(Cl)cc2)cc1`: the “activity, negative = inhibition” value was 15%.
As to `Cc1cc(/C=C2/SC(=O)N(CC(=O)OC(C)C)C2=O)c(C)n1C`, the “activity, negative = inhibition” value is -4.85%.
For the compound `Cc1ccccc1OCc1nc2c3cnn(-c4ccccc4F)c3ncn2n1`, the “activity, negative = inhibition” value is 16%.
`CC(C)n1cnc2c(NCc3ccccc3)cc(OCC3CCN(C)CC3)cc21`: the Potency is 3.16 µM (active).
As for `CS(=O)(=O)c1ccc2c(c1)SC1=NC(=O)/C(=C/c3ccco3)C(=N)N12`, the Potency was 14.1 µM (active).
On to `CCCCC(=O)OC1=CN(Cc2ccccc2)S(=O)(=O)c2ccccc21`, for which the “activity, negative = inhibition” value was 2.75%.
Consider `CCOc1ccccc1NC(=O)Cn1nnc(C(=O)Nc2ccc(C)c(C)c2)c1N`, for which the “activity, negative = inhibition” value is -19.8%.
Take `CCCCC(=O)Nc1nnc(S(=O)(=O)N(C)Cc2ccco2)s1`: the “activity, negative = inhibition” value is -11%.
Consider `CC1CCCN(C(=O)c2cc(-c3ccco3)nc3ccccc23)C1` (stereo not given), for which the Potency is 28.2 µM (active).
Regarding `C=CCC1=C/C(=C\c2c(N)n3nc(CC(=O)N4CCOCC4)sc3nc2=O)C=C(OC)C1=O`, the Potency was 22.4 µM (active).
`O=C(NCCc1ccccn1)c1cc(-c2ccc(Cl)cc2)nc2ccccc12`: the “activity, negative = inhibition” value was -7.04%.
Regarding `Cc1c(C)n(Cc2ccc(Cl)cc2)c2ccc(C(=O)N3CCN(c4ccccc4F)CC3)cc12`, the “activity, negative = inhibition” value is -14.6%.
Regarding `COC(=O)/C=C\C(=O)Nc1cccc([N+](=O)[O-])c1`, the “activity, negative = inhibition” value was 0.272%.
